Measurements taken from PubChem BioAssay (NCATS).
Where “and” joins values, the source holds several entries; their conditions need not be identical. Identical values can stand only once. Results filed as inconclusive are left out. Entries that show only a call come without a potency. Calls of active or inactive are those of the source. Calls follow the shape of the dose curve; as a rule, active = well fitted curve in the direction sought with a large enough effect; inconclusive = small, poorly fitted or top-dose-only effect, or another doubt; inactive = no such curve, though single readings can be large; an effect the other way counts as inactive or inconclusive.

Experiment: qHTS of pediatric cancer cell lines to identify multiple opportunities for drug repurposing: Primary screen for LAN-5 cells (AID 1347100)
Conditions: LAN-5 neuroblastoma viability, CellTiter-Glo luminescence, 48 h; series mostly up to 46 µM; activity change, negative = cytotoxic: at the top concentration
Method in brief: (§1)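 Cells (500-1,000/well) rested 5 h, then received compounds for 48 h; metabolically active cells were measured by CellTiter-Glo luminescence. Final concentrations spanned up to 46 µM (MIPE, 11-point) or 0.59 nM-46 µM (NPC, 8-point) in primary screens, 11-point in follow-ups.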
Potency is read from the fitted curve at half-maximal effect.

Row | Structure (SMILES) | Potency | activity change, negative = cytotoxic
1 | O=C(O)c1cn(C2CC2)c2cc(N3CCNCC3)c(F)cc2c1=O | inactive | 
2 | OCc1ccc(-c2nn(Cc3ccccc3)c3ccccc23)o1 |  | -28.8% (inactive)
3 | COC(c1ccccc1)(c1ccccc1)[C@H](Oc1nc(C)cc(C)n1)C(=O)O | inactive | 
4 | CN(C)c1ccc(C(=C2C=CC(=[N+](C)C)C=C2)c2ccc(N(C)C)cc2)cc1 | 1.68 µM (active) and 526 nM (active) | 
5 | CN(CCOc1ccc(CC2SC(=O)NC2=O)cc1)c1ccccn1 (centres undefined) | inactive | 
6 | S=P(N1CC1)(N1CC1)N1CC1 | 18.7 µM (active) | 
7 | CCc1c2c(nc3ccc(OC(=O)N4CCC(N5CCCCC5)CC4)cc13)-c1cc3c(c(=O)n1C2)COC(=O)[C@]3(O)CC | 1.33 µM (active) and 372 nM (active) | 
8 | CCn1cc(C(=O)O)c(=O)c2cc(F)c(N3CCNCC3)nc21 | inactive | 
9 | C[C@@H]1CN(c2c(F)c(N)c3c(=O)c(C(=O)O)cn(C4CC4)c3c2F)C[C@H](C)N1 | inactive | 
10 | CO[C@@]12[C@H](COC(N)=O)C3=C(C(=O)C(C)=C(N)C3=O)N1C[C@@H]1N[C@@H]12 | 335 nM (active) and 1.05 µM (active) | 
11 | C#CCN[C@@H]1CCc2ccccc21 | inactive | 
12 | NCCCC(O)(P(=O)(O)O)P(=O)(O)O | inactive | 
13 | O=C(O)c1cc(=O)[nH]c(=O)[nH]1 | inactive | 
14 | CCOC(=O)c1ccc(OC(=O)CCCCCN=C(N)N)cc1 | inactive | 
15 | Cc1oc(=O)oc1CN1CCN(c2cc3c(cc2F)c(=O)c(C(=O)O)c2n3C(C)S2)CC1 (centres undefined) | inactive | 
16 | O=C(N[C@H](CO)[C@H](O)c1ccc([N+](=O)[O-])cc1)C(Cl)Cl | inactive | 
17 | NC(=O)c1cccc(N)c1 |  | -1.34% (inactive)
18 | O=C(O)CCn1c2c(c3ccccc31)C[C@H](NS(=O)(=O)c1ccc(F)cc1)CC2 | inactive | 
19 | N[C@@H](C(=O)N[C@@H]1C(=O)N2C(C(=O)O)=C(Cl)CS[C@H]12)c1ccccc1 | inactive | 

Row | Structure (SMILES) | Potency | activity change, negative = cytotoxic
20 | CC(C)NCC(O)c1ccc(NS(C)(=O)=O)cc1 (centres undefined) |  | 38.1% (inactive)
21 | COc1ccc2c(c1)c(CC(=O)OCC(=O)O)c(C)n2C(=O)c1ccc(Cl)cc1 | inactive | 
22 | CCCCc1oc2ccc(NS(C)(=O)=O)cc2c1C(=O)c1ccc(OCCCN(CCCC)CCCC)cc1 | 11.8 µM (active) and 18.8 µM (active) | 
23 | Cc1noc(NS(=O)(=O)c2ccc(N)cc2)c1C | inactive | 
24 | Cc1ncc([N+](=O)[O-])n1CCO | inactive | 
25 | CCN(C)C(=O)Oc1cccc([C@H](C)N(C)C)c1 | inactive | 
26 | CCN[C@H]1C[C@H](C)S(=O)(=O)c2sc(S(N)(=O)=O)cc21 | inactive | 
27 | NC(=O)N1c2ccccc2CC(=O)c2ccccc21 | inactive | 
28 | CCCCS(=N)(=O)CCC(N)C(=O)O (centres undefined) |  | 3.3% (inactive)
29 | COc1ccccc1OCC(O)COC(N)=O (centres undefined) | inactive | 
30 | Cc1onc(-c2ccccc2Cl)c1C(=O)N[C@@H]1C(=O)N2[C@@H]1SC(C)(C)[C@@H]2C(=O)O | inactive | 
31 | CCN(CC)CCn1c(=O)c(Cc2ccc(OC)cc2)nc2ccccc21 |  | -3.89% (inactive)
32 | Cc1cccc(Nc2ccncc2S(=O)(=O)NC(=O)NC(C)C)c1 | inactive | 
33 | NC(N)=NC(N)=NCCc1ccccc1 |  | 4.95% (inactive)
34 | O=P(O)(O)C(O)(Cc1cccnc1)P(=O)(O)O | inactive | 
35 | COc1ncnc(NS(=O)(=O)c2ccc(N)cc2)c1OC | inactive | 
36 | CC(C)C1CCC(C(=O)N[C@H](Cc2ccccc2)C(=O)O)CC1 (some centres undefined) | inactive | 
37 | CCOCC(O)COc1ccc(NC(=O)CC[S+](C)C)cc1 (centres undefined) | inactive | 

Experiment: qHTS of pediatric cancer cell lines to identify multiple opportunities for drug repurposing: Primary screen for BT-12 cells (AID 1347101); also: nearly all actives have a fitted effect of over 25% in size
Conditions: BT-12 viability, CellTiter-Glo luminescence, 48 h; series mostly up to 57.3 µM; activity change, negative = cytotoxic: at the top concentration
Method in brief: as §1

Row | Structure (SMILES) | Potency | activity change, negative = cytotoxic
38 | O=C(O)c1cn(C2CC2)c2cc(N3CCNCC3)c(F)cc2c1=O | inactive | 
39 | OCc1ccc(-c2nn(Cc3ccccc3)c3ccccc23)o1 |  | -20.9% (inactive)
40 | COC(c1ccccc1)(c1ccccc1)[C@H](Oc1nc(C)cc(C)n1)C(=O)O | inactive | 
41 | CN(C)c1ccc(C(=C2C=CC(=[N+](C)C)C=C2)c2ccc(N(C)C)cc2)cc1 | 1.38 µM (active) and 611 nM (active) | 
42 | CN(CCOc1ccc(CC2SC(=O)NC2=O)cc1)c1ccccn1 (centres undefined) | inactive | 
43 | S=P(N1CC1)(N1CC1)N1CC1 | inactive | 
44 | CCc1c2c(nc3ccc(OC(=O)N4CCC(N5CCCCC5)CC4)cc13)-c1cc3c(c(=O)n1C2)COC(=O)[C@]3(O)CC | 2.43 µM (active) | 
45 | CCn1cc(C(=O)O)c(=O)c2cc(F)c(N3CCNCC3)nc21 | inactive | 
46 | C[C@@H]1CN(c2c(F)c(N)c3c(=O)c(C(=O)O)cn(C4CC4)c3c2F)C[C@H](C)N1 | inactive | 
47 | CO[C@@]12[C@H](COC(N)=O)C3=C(C(=O)C(C)=C(N)C3=O)N1C[C@@H]1N[C@@H]12 | 3.47 µM (active) and 3.06 µM (active) | 
48 | C#CCN[C@@H]1CCc2ccccc21 | inactive | 
49 | NCCCC(O)(P(=O)(O)O)P(=O)(O)O | inactive | 
50 | O=C(O)c1cc(=O)[nH]c(=O)[nH]1 |  | 12.5% (inactive)
51 | CCOC(=O)c1ccc(OC(=O)CCCCCN=C(N)N)cc1 | inactive | 
52 | Cc1oc(=O)oc1CN1CCN(c2cc3c(cc2F)c(=O)c(C(=O)O)c2n3C(C)S2)CC1 (centres undefined) |  | 1.29% (inactive)
53 | O=C(N[C@H](CO)[C@H](O)c1ccc([N+](=O)[O-])cc1)C(Cl)Cl |  | 8.59% (inactive)
54 | NC(=O)c1cccc(N)c1 |  | 12.2% (inactive)
55 | O=C(O)CCn1c2c(c3ccccc31)C[C@H](NS(=O)(=O)c1ccc(F)cc1)CC2 | inactive | 
56 | N[C@@H](C(=O)N[C@@H]1C(=O)N2C(C(=O)O)=C(Cl)CS[C@H]12)c1ccccc1 | inactive | 

Row | Structure (SMILES) | Potency | activity change, negative = cytotoxic
57 | CC(C)NCC(O)c1ccc(NS(C)(=O)=O)cc1 (centres undefined) |  | 8.16% (inactive)
58 | COc1ccc2c(c1)c(CC(=O)OCC(=O)O)c(C)n2C(=O)c1ccc(Cl)cc1 | inactive | 
59 | CCCCc1oc2ccc(NS(C)(=O)=O)cc2c1C(=O)c1ccc(OCCCN(CCCC)CCCC)cc1 | 19.3 µM (active) and 12.3 µM (active) | 
60 | Cc1noc(NS(=O)(=O)c2ccc(N)cc2)c1C | inactive | 
61 | Cc1ncc([N+](=O)[O-])n1CCO | inactive | 
62 | CCN(C)C(=O)Oc1cccc([C@H](C)N(C)C)c1 | inactive | 
63 | CCN[C@H]1C[C@H](C)S(=O)(=O)c2sc(S(N)(=O)=O)cc21 | inactive | 
64 | NC(=O)N1c2ccccc2CC(=O)c2ccccc21 | inactive | 
65 | CCCCS(=N)(=O)CCC(N)C(=O)O (centres undefined) |  | 4% (inactive)
66 | COc1ccccc1OCC(O)COC(N)=O (centres undefined) | inactive | 
67 | Cc1onc(-c2ccccc2Cl)c1C(=O)N[C@@H]1C(=O)N2[C@@H]1SC(C)(C)[C@@H]2C(=O)O | inactive | 
68 | CCN(CC)CCn1c(=O)c(Cc2ccc(OC)cc2)nc2ccccc21 |  | 4.61% (inactive)
69 | Cc1cccc(Nc2ccncc2S(=O)(=O)NC(=O)NC(C)C)c1 | inactive | 
70 | NC(N)=NC(N)=NCCc1ccccc1 | 19.3 µM (active) | 
71 | O=P(O)(O)C(O)(Cc1cccnc1)P(=O)(O)O | inactive | 
72 | COc1ncnc(NS(=O)(=O)c2ccc(N)cc2)c1OC | inactive | 
73 | CC(C)C1CCC(C(=O)N[C@H](Cc2ccccc2)C(=O)O)CC1 (some centres undefined) | inactive | 
74 | CCOCC(O)COc1ccc(NC(=O)CC[S+](C)C)cc1 (centres undefined) | inactive | 
